TEAD-YAP block = TEAD-YAP interaction inhibition | actives 1.4% (n = 640,000) | HEK-TIYL cells, TEAD-Gal4/YAP UAS-luciferase luminescence | inhibition, % at 9.12 µM; in the data active = inhibition above about 32%;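 also: 0% = median of test compound wells and 100% = reference inhibitor wells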
GPR151 ag = activates the human receptor GPR151; Q8TDV0; PathHunter beta-arrestin GPR151 cells, luminescence; activation, % at 11.2 µM; actives 1% (n = 650,000); in the data active = activation above about 4.9%;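 also: 0% = median of compound wells and 100% = cells with positive control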
FBW7 activator = human FBW7 E3 ligase activation, primary screen; actives 0.13% (n = 650,000); AID 1259310; normalized activity (activation), % at 26.1 µM; AlphaScreen FBW7–phospho-cyclin E peptide binding, activator screen; Q969H0; in the data active = normalized activity above about 1.9%;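 also: purified mutant Fbw7 with reduced substrate affinity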
MITF primary = human MITF inhibition, primary screen | O75030 | AlphaScreen MITF homodimerization, bead proximity signal | inhibition, % at 2.6 µM | actives 0.91% (n = 650,000); in the data active = inhibition above about 50%;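 also: 0% = vehicle wells with protein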
GPR151 confirm = human GPR151 activation, confirmation screen. shares compounds with GPR151 ag. GPR151 PathHunter beta-arrestin cells, luminescence, 90 min; % of EA-reagent control over plate median. activation, % at 11.2 µM. 6,700 tested, under 10 active. AID 1508609;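 active = mean percent activation across replicates above the confirmation screen cutoff of 4.91%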
GPR119 ag = counter-screen for GPR151 activators: effect on human GPR119; shares compounds with GPR151 ag; GPR119 PathHunter beta-arrestin cells, luminescence, 90 min; 0 = compound-well median, 100 = enzyme-acceptor control; activation, % at 11.2 µM; actives 0.3% (n = 6,700); AID 1508611;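 active = mean percent activation in the counterscreen above 29.09%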;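 also: counterscreen on off-target GPR119 to flag nonselective hits from the GPR151 activator screen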
Target sequence (Q8TDV5 whole entry, looked up): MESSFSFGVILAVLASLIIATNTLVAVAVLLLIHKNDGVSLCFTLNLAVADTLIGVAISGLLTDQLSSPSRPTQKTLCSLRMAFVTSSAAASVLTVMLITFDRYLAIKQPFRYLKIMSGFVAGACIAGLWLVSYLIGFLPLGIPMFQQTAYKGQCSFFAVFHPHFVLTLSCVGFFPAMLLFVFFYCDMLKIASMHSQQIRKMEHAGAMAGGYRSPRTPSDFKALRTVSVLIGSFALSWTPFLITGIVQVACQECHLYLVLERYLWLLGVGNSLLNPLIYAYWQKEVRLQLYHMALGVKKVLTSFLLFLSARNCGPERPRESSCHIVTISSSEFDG
* hit, by the source's call; / = not tested or not shown. An excerpt weighted towards active compounds, which were near 3.5% of everything screened.

SMILES	TEAD-YAP block	GPR151 ag	FBW7 activator	MITF primary	GPR151 confirm	GPR119 ag
O=C1NC2(CCCCCC2)Cc2ccccc21	-14	7.9*	0	-6	0	1
COc1ccc(NC(=O)c2ccc3c(=O)n(CCc4ccccc4)c(SCC(=O)c4ccccc4)nc3c2)cc1OC	-8	-1	0	-2	/	/
Cc1ccc(C(=O)NC(Cc2c[nH]c3ccccc23)C(=O)O)cc1 (stereo unspecified)	-4	-1	0	-2	/	/
Cc1c(C(=O)N/N=C/c2cccc([N+](=O)[O-])c2)[nH]c2c([N+](=O)[O-])cccc12	-7	5.2*	0	1	0	-9
Cc1ccc(CN2CCN(S(=O)(=O)c3ccc(C)cc3)CC2)cc1	1	1	0	-6	/	/
COc1cccc(CNC(=O)c2ccc(CNc3c(N4CCOCC4)c(=O)c3=O)cc2)c1	-12	8.6*	0	1	-1	-6
O=C(O)CN=C1NC2(CCCC2)Cc2ccccc21	-5	2	0	5	/	/
Cc1ccc(Cl)c2c1NC(=O)C21SCCS1	-8	8.6*	0	3	-1	2
O=c1[nH]c(=S)n(-c2ccccc2)c(O)c1/C=C1\C=CC=N1	-8	0	0	-7	/	/
NC(=O)c1ccccc1NC(=O)/C=C/c1ccc(Cl)cc1	-55	-3	0	3	/	/
Cc1ccc(S(=O)(=O)N(C)CC(=O)NNC(=O)CCC(=O)c2ccccc2)cc1	7	-1	0	4	/	/
COC1CCN(c2ncn(-c3ccc(Nc4nccc(-c5cc(F)cc(N(C)C)c5)n4)cc3)n2)CC1	16	1	0	5	/	/
O=C(N/N=C/c1ccncc1)c1cc(Br)ccc1OCc1ccccc1	-5	5.1*	0	15	1	-2
COc1ccc2nc(Nc3nc(-c4ccccc4)cc(=O)[nH]3)nc(C)c2c1	3	6.8*	0	-6	0	13
Cc1cc2nc(-c3cc(NC(=O)c4ccc(Cl)cc4)ccc3O)oc2cc1C	-6	-1	0	11	/	/
CC1(C)OC(=O)N2CCN3C(=O)OC(C)(C)C3(C)C(Br)=C21 (stereo unspecified)	7	6.0*	0	7	-1	-3
O=C(CNC(=O)c1cc(N2CCOCC2)ccn1)Nc1ccc(F)c(F)c1F	-3	5.0*	0	11	-1	-2
Cc1ccnc(NS(=O)(=O)c2c(C)noc2C)c1	4	1	0	-3	/	/
COc1ccccc1CN1CCN(C(=O)c2cccs2)CC1	-3	-1	0	36	/	/
Cc1nnc(NC(=O)CN2CCC(O)(c3ccc(F)cc3)CC2)s1	2	6.8*	0	-2	0	6
CCOC(=O)C1=CN(Cc2ccc(F)cc2)C=C(C(=O)OCC)C1c1ccc(OCc2ccccc2)c(OC)c1	1	14*	0	-26	0	7
COc1ccc2c(c1)c(C(=O)O)c(C)n2CCc1ccc(OC)c(OC)c1	-11	5.6*	0	7	1	2
C[C@H]1NC(=O)[C@@H]2C[C@H](NCc3cccc4cccnc34)CN2C1=O	4	8.6*	0	12	0	11
CCN(CC)C(=O)CN1CCC(O)(c2ccccn2)CC1	15	-2	0	9	/	/
CCOC(=O)c1c(NC(=O)CSc2nnc(CNC(=O)c3ccco3)n2-c2cc(C)ccc2C)sc2c1CCCC2	0	0	0	0	/	/
C=CCN1C(=O)c2oc3ccccc3c(=O)c2C1c1cccc([N+](=O)[O-])c1 (stereo unspecified)	-8	5.8*	0	-19	0	-3
O=S(=O)(NCCN1CCCCCC1)c1cccc2cccnc12	9	0	0	15	/	/
CC(C)=CCCC(C)CN1CCc2nnc(CNC(=O)c3ccccn3)n2CC1 (stereo unspecified)	2	6.8*	0	8	1	8
O=C(NC1CCCCC1)[C@H]1C=CCN1C(=O)C1CC1	1	7.4*	0	-26	0	1

Assay outcomes deposited in PubChem by The Scripps Research Institute Molecular Screening Center.
